Assay [1] in a line: NCI Yeast Anticancer Drug Screen. Data for the rad50 strain (AID 155).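 Note: 0% = growth of vehicle-only cultures of the same strain.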 To be noted: S. cerevisiae rad50 strain growth inhibition; at 50.0 µM; hits give high values. A digest of the protocol: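 Cells are treated with compound, grown, and their growth is then scored against vehicle-only cultures of the same repair-deficient yeast strain.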
Assay [2] is described as follows: NCI Yeast Anticancer Drug Screen. Data for the mec2-1 strain (AID 157). To be noted: S. cerevisiae mec2-1 strain, at 50.0 µM, hits give high values. The gist of the method: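 Test agents were screened against the mec2-1 yeast strain, with defined DNA repair or cell cycle alteration. Growth was scored as inhibition against vehicle-only controls.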
A short description of assay [3]: NCI Yeast Anticancer Drug Screen. Data for the sgs1 mgt1 strain (AID 161).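 Note: 0% = growth of cultures given vehicle only.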 Conditions: S. cerevisiae sgs1 mgt1 strain, at 50.0 µM, hits give high values. The gist of the method: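 Read-out: growth inhibition vs vehicle controls. Cells: mutant yeast strain deficient in DNA damage repair.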
Assay [4] in a line: NCI Yeast Anticancer Drug Screen. Data for the cln2 rad14 strain (AID 165).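 Note: 0% = growth equal to vehicle treated cultures.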 Conditions: S. cerevisiae cln2 rad14 strain, at 50.0 µM, hits give high values. The gist of the method: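 Growth of compound-exposed yeast (cln2 rad14 genotype) measured and expressed as inhibition relative to vehicle.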
Assay [5] is described as follows: NCI Yeast Anticancer Drug Screen. Data for the bub3 strain (AID 167). To be noted: S. cerevisiae bub3 mutant strain, at 50.0 µM, hits give high values. The gist of the method:
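Part of a panel of yeast mutants defective in DNA damage repair or cell cycle regulation. Each strain is grown with compound, and inhibition is calculated relative to solvent-treated cultures.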

Assay [6] is described as follows: NCI Yeast Anticancer Drug Screen. Data for the mlh1 rad18 strain (AID 175). Conditions: S. cerevisiae mlh1 rad18 strain growth inhibition; at 50.0 µM; hits give high values. A digest of the protocol:
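In this whole-cell yeast screen, a strain with altered DNA damage repair is challenged with compound, and its growth is measured against matched vehicle-treated controls.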

About 79,000 compounds went through this panel and 15% of them were active in at least one assay; those are over-represented in the sample as a whole. Values without a mark were called inactive. Active and inactive are the calls of the source. Cut-off read from the data, not from the text of the source: active = growth inhibition above about 70%; inactive = the rest.

As to `O=C(CI)Nc1ccc(Cl)c(Cl)c1`, the growth inhibition in assay [1] is 99.7% (active); in assay [2], 99.3% (active); in assay [3] it was 99.8% (active); in assay [4], 99.6% (active); in assay [5], 99.8% (active); in assay [6], 99.7% (active).
Take `CCOC(=O)c1c(N)sc2c1C(C(=O)OCC)CCCC2` (stereo unspecified): the growth inhibition was -11.1% in assay [1]; 7.5% in assay [2]; 27.3% in assay [3]; -16.2% in assay [4]; 37.5% in assay [5]; 38.2% in assay [6].
Consider `CC(C)C(=O)Nc1ccccc1-c1ccccc1`, for which the growth inhibition in assay [1] is 14.3%; in assay [2], -1.45%; in assay [3], -9.35%; in assay [4], -1.4%; in assay [5] it was 0.05%; in assay [6], 8.8%.
For `CC(=O)Oc1cccc(OC(C)=O)c1`, the growth inhibition is 41.8% in assay [1]; 38.9% in assay [2]; 25.2% in assay [3]; 12.1% in assay [4]; 6.8% in assay [5]; 34.9% in assay [6].
Turning to `Cc1ccc(C)c(NC(=O)C(=O)CC(=O)c2cccc3ccccc23)c1`, the growth inhibition in assay [1] was -15.8%; in assay [2] it was -33.1%; in assay [3], 2.05%; in assay [4], 17.1%; in assay [5], -20.8%; in assay [6] it was -21.1%.
Take `Cc1ccc2oc(=O)cc(CC(=O)O)c2c1`: the growth inhibition in assay [1] is -6%; in assay [2], -8.3%; in assay [3], -10.4%; in assay [4] it was 12.1%; in assay [5], -10.7%; in assay [6] it was -7.9%.
Turning to `C(=N\N=C\c1ccccn1)/c1ccccn1`, the growth inhibition in assay [1] is 9.65%; in assay [2] it was -6.95%; in assay [3] it was 5.5%; in assay [4] it was 4.8%; in assay [5] it was -3.7%; in assay [6], 26.2%.
In the case of `O=C1C=C2CCCCCCCCC(C1)C2` (stereo unspecified), the growth inhibition in assay [1] was -1.85%; in assay [2], -9.85%; in assay [3], -5.45%; in assay [4], -18.8%; in assay [5], 12.4%; in assay [6], 0.1%.
For `CC(=O)Nc1ccc(C(=O)CC(c2ccccc2)N2CCOCC2)cc1` (stereo unspecified), the growth inhibition in assay [1] was 4.3%; in assay [2], 14.1%; in assay [3], 11.9%; in assay [4], -19%; in assay [5] it was 26.1%; in assay [6] it was 2.8%.
As to `O=c1[nH]c(=O)n(COCCO)cc1-c1ccccc1`, the growth inhibition is -8.75% in assay [1]; -5.65% in assay [2]; 1.9% in assay [3]; 5.75% in assay [4]; -1.25% in assay [5]; -2.9% in assay [6].
Consider `Cc1ccc(CCCC(N)=O)cc1`, for which the growth inhibition was 32.1% in assay [1]; -0.15% in assay [2]; 8.85% in assay [3]; 4.1% in assay [4]; -2.15% in assay [5]; 2.55% in assay [6].
As for `CC(C)C1OCC(CO)([N+](=O)[O-])CO1` (stereo unspecified), the growth inhibition in assay [1] was -45%; in assay [2], -18.4%; in assay [3], -21.8%; in assay [4], -54.5%; in assay [5] it was 1.35%; in assay [6] it was -6.15%.
In the case of `C(=C\c1csnn1)/c1cccnc1`, the growth inhibition in assay [1] was 29.9%; in assay [2], -1.95%; in assay [3], 2.05%; in assay [4], 6.35%; in assay [5] it was 9.3%; in assay [6], 5.75%.
Regarding `CCCCOc1ccc(Nc2c(C(=O)O)cnc3cc4c(cc23)OCO4)cc1`, the growth inhibition in assay [1] is -11.1%; in assay [2], 3.25%; in assay [3], -13.7%; in assay [4], 5.4%; in assay [5], -4.85%; in assay [6], 18.4%.
In the case of `COc1ccccc1C(=O)NO`, the growth inhibition in assay [1] is -14.1%; in assay [2], -27.2%; in assay [3] it was -22.9%; in assay [4] it was 8.05%; in assay [5] it was -14.2%; in assay [6] it was -7.55%.
With `CCCCCCCCCCCC(=O)OC(C)CO` (stereo unspecified), the growth inhibition is -3.9% in assay [1]; -10.9% in assay [2]; -3.7% in assay [3]; -32.9% in assay [4]; -1.45% in assay [5]; 17.1% in assay [6].
Take `NCCN(CCN)/[N+]([O-])=N/O`: the growth inhibition in assay [1] is 18.6%; in assay [2], -0.2%; in assay [3] it was 6.3%; in assay [4], -1%; in assay [5], 0.65%; in assay [6], 16.9%.
In the case of `C=CCC(C(=O)O)c1ccccc1` (stereo unspecified), the growth inhibition in assay [1] is -11.2%; in assay [2], -12.2%; in assay [3], -5.2%; in assay [4], -29.9%; in assay [5] it was -14.6%; in assay [6], 1.75%.
For `c1ccc(Nc2cc(Nc3ccccc3)ncn2)cc1`, the growth inhibition in assay [1] was 4.4%; in assay [2], -20.5%; in assay [3] it was 3.8%; in assay [4] it was -6.5%; in assay [5], -2.2%; in assay [6], 2.35%.
For `Cc1sc2nc(N(C)C)oc(=O)c2c1C`, the growth inhibition was 28.8% in assay [1]; 51% in assay [2]; 33.6% in assay [3]; 1.5% in assay [4]; 64.4% in assay [5]; 50.5% in assay [6].
`O=C1CCCc2[nH]c(=O)ccc21`: the growth inhibition in assay [1] was 13%; in assay [2], -3.1%; in assay [3], 0%; in assay [4], -7.95%; in assay [5], 0.3%; in assay [6] it was 9.9%.
Turning to `C[N+]1(C)CCC(O)C(c2ccccc2)C1` (stereo unspecified), the growth inhibition in assay [1] was -8.9%; in assay [2], -0.45%; in assay [3], -3.5%; in assay [4] it was -22.5%; in assay [5] it was -8.1%; in assay [6] it was -0.7%.
For `COc1c(-c2ccccc2)c(=O)n2c3cc(C)c(C)cc3n(C)c2c1C#N`, the growth inhibition in assay [1] is -13.4%; in assay [2], -0.4%; in assay [3] it was 18.5%; in assay [4], -13.9%; in assay [5], -31.1%; in assay [6], -2.85%.
Consider `c1ccnnc1`, for which the growth inhibition is 15.9% in assay [1]; -29% in assay [2]; 4.8% in assay [3]; -10.2% in assay [4]; -0.4% in assay [5]; 4.25% in assay [6].
`CC1=C(C(=O)O)CCc2ccccc21`: the growth inhibition is 40.7% in assay [1]; -11.5% in assay [2]; 19.9% in assay [3]; 13.7% in assay [4]; 15% in assay [5]; 36.8% in assay [6].
Turning to `CCCCOC(=O)NC(=O)c1cc2cccc(OC)c2oc1=O`, the growth inhibition was 17.1% in assay [1]; 21.6% in assay [2]; 14.4% in assay [3]; 14.3% in assay [4]; 14.8% in assay [5]; 10.2% in assay [6].
In the case of `COc1ccc(C23CCC(=O)N2CCS3)cc1` (stereo unspecified), the growth inhibition in assay [1] was -1.25%; in assay [2], -20.3%; in assay [3], -10.7%; in assay [4] it was 8.15%; in assay [5], 30%; in assay [6] it was 2.8%.
Consider `N#CC(C(=O)CCc1nc2ccccc2[nH]1)c1nc2ccccc2s1` (stereo unspecified), for which the growth inhibition was 6.75% in assay [1]; -3.5% in assay [2]; -9.55% in assay [3]; -17.8% in assay [4]; 4.35% in assay [5]; -0.6% in assay [6].
As for `CC12CC3(C)CC(C)(C1)CC(C(NC(C)(C)C)C(=O)O)(C2)C3` (stereo unspecified), the growth inhibition is 16.8% in assay [1]; 20.1% in assay [2]; 11.9% in assay [3]; 5.7% in assay [4]; 18.9% in assay [5]; 21.2% in assay [6].
For `N=Cc1ccccc1O`, the growth inhibition in assay [1] is -3.3%; in assay [2], -10.3%; in assay [3], -4.8%; in assay [4], 7.8%; in assay [5], 2.9%; in assay [6], 2.55%.
As to `CC(N)(CCSCP(=O)(O)O)C(=O)O` (stereo unspecified), the growth inhibition in assay [1] is -22.1%; in assay [2] it was -7.4%; in assay [3], -19.5%; in assay [4], -26.9%; in assay [5], -7.45%; in assay [6], -27.4%.
On to `CC1(C)C2CCC(CCOC(=O)COc3ccc(Cl)cc3)C1C2` (stereo unspecified), for which the growth inhibition in assay [1] was -9.45%; in assay [2], 5.5%; in assay [3], 12.1%; in assay [4], -44.2%; in assay [5], 3.15%; in assay [6] it was 12.6%.
Regarding `CSc1ccc(C2=CCCCC2)cc1`, the growth inhibition in assay [1] was -4.35%; in assay [2], -1.7%; in assay [3], 0.05%; in assay [4], -15%; in assay [5], 0.95%; in assay [6], 17.9%.
In the case of `COc1ccc2ccccc2c1Br`, the growth inhibition was -11.3% in assay [1]; 8.25% in assay [2]; -3.25% in assay [3]; -24.1% in assay [4]; -19.3% in assay [5]; 8.65% in assay [6].
In the case of `CCCCCCCCCCCC[N+]12CC[N+](C)(CC1)CC2`, the growth inhibition is 16.2% in assay [1]; -24.4% in assay [2]; -10.7% in assay [3]; -49% in assay [4]; -27.6% in assay [5]; -15.6% in assay [6].
On to `O=C(Nc1ccc(Cl)c(Cl)c1)c1ccc(Cl)cc1`, for which the growth inhibition in assay [1] was 2%; in assay [2] it was 11.3%; in assay [3], 7.65%; in assay [4], 8.2%; in assay [5], 19.1%; in assay [6] it was 13%.
